Bioassay records as filed in PubChem.
Shown is part of a subset that was picked to be rich in hits.
RORg inh – qHTS for inhibitors of ROR gamma transcriptional activity; Nuclear receptor ROR-gamma (Mus musculus), P51450; Drosophila S2 Gal4-RORgamma UAS-luciferase reporter, 20 h; Potency, µM (series often up to 53.6 µM), usual class: inhibitors; 310,000 compounds, 5.4% hits; AID 2551, 2010; note: nearly all actives have a fitted effect of over 60% in size
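In this cell-based reporter format, copper sulfate (700 uM final) drives Gal4–ROR gamma fusion expression from a metallothionein promoter in Drosophila Schneider cells; compounds preincubated 1 hr, reporter read after 20 hr at ambient temperature.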
ERG Ets-DNA blk – qHTS for Small Molecule Inhibitors of the ERG Ets/DNA interaction; Potency, µM (highest dose often 76.9 µM), most hits filed as inhibitors; AID 624246, 2012; 370,000 compounds, 0.028% hits; fluorescence polarization, His-ERG Ets domain / labelled DNA; active = well fitted inhibition curve with a large enough effect in the polarisation, with a control signal flat; inconclusive = small, poorly fitted or top-dose-only effect, or effect the other way, or a change in a side signal; inactive = no such curve, though single readings can be large or run the other way; the % refers to the polarisation;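 note: polarization taken with two DNA probes labelled with fluorescein and Texas red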
Target sequence (P11308 whole entry, looked up, the tested form may be a part): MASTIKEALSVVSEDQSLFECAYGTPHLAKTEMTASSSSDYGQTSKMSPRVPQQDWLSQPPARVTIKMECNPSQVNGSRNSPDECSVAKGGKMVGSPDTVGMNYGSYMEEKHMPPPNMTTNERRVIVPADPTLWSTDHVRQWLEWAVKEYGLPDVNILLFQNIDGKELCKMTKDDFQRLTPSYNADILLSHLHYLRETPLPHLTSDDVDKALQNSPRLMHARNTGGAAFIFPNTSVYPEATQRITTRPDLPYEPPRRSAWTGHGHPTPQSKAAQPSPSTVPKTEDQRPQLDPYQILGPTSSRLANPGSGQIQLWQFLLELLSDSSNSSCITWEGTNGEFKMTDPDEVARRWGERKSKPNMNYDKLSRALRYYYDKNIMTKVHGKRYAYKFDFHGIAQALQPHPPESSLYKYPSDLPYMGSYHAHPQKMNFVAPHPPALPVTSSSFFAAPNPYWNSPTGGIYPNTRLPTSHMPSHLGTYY
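His-tagged ERG Ets domain (1 uM in the protein solution; 300mM KCl, 50mM Tris-HCl, 1mM EDTA, 1mM DTT, pH 7.5) received compound, then a probe mix of 5 nM fluorescein-DNA and 100nM Texas-615-DNA. Fluorescence polarization was read for both dyes.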
a7 integrin act – qHTS for Activators of Integrin-Mediated Alleviation for Muscular Dystrophy | alpha7betagal myoblasts, beta-gal FDG fluorescence, 48 h | Potency, µM (series often up to 38.3 µM), most hits filed as activators | 350,000 compounds, 0.064% hits | AID 624291, 2012; note: nearly all actives have a fitted effect of over 60% in size
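Alpha7betagal+/- myoblasts (passage 13) were plated 16-24 hr, then exposed to compounds (1:260 dilution of DMSO stock) for 48 hours at 37C. After MPER lysis, β-galactosidase reporter activity was read as FDG fluorescence (ex 480/em 540) after 30 minutes.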
Giardia kill – Small Molecules that selectively kill Giardia lamblia: qHTS. AID 540267, 2011. 340,000 compounds, 0.15% hits. activity change, % at 7.66 µM, hits read low. Giardia lamblia trophozoite viability; in the data active = activity change below about -80%; inconclusive = between about -30% and that limit;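 note: parasites exposed to compound for two days anaerobically before the ATP read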
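Luminescent ATP signal served as the viability read-out, measured 15-30 min after adding ATP detection reagent to trophozoites that had been incubated with compounds for 48 hrs at 37 deg C anaerobically at 100 cells/well.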
VP16 counter – VP16 counterscreen qHTS for inhibitors of ROR gamma transcriptional activity; Potency, µM (doses to about 53.6 µM), hits mostly inhibitors; Drosophila S2 Gal4-VP16 UAS-luciferase, luminescence, 20 h; 310,000 compounds, 3.5% hits;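 note: Gal4-VP16 expression switched on by copper sulfate through the metallothionein promoter; nearly all actives have a fitted effect of over 50% in size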
Numbers stand for hits; – = inactive; ? = inconclusive; · = no result shown; [ ] = dose if it differs, or a comment. Unless noted, calls come from the whole dose curve; as a rule, active = well fitted curve in the direction sought with a large enough effect; inconclusive = small, poorly fitted or top-dose-only effect, or another doubt; inactive = no such curve, though single readings can be large; an effect the other way counts as inactive or inconclusive.

SMILES	RORg inh	ERG Ets-DNA blk	a7 integrin act	Giardia kill	VP16 counter
CN(C(=O)CSc1ncnc2sc(-c3ccccc3)cc12)C1CCS(=O)(=O)C1 (centres undefined)	11µM	–	–	–	?
Cc1ccccc1NC(=O)c1ccc([N+](=O)[O-])o1	–	–	–	?	–
CC1(C)Cc2ccccc2C(C(=O)c2ccccc2)=N1	7.94µM	–	–	–	–
O=C(CNC(=O)c1nc[nH]c1C(=O)NCC(=O)OCc1ccccc1)OCc1ccccc1	–	–	–	–	?
O=C(Oc1cccc2ccccc12)c1ccco1	–	–	–	–	–
C/C(Cn1nnc([N+](=O)[O-])n1)=N\NC(=O)c1ccc(O)cc1O	0.5µM	–	–	–	2.8µM
Cc1ccc(-n2ncc3c(NCCc4ccccc4)ncnc32)cc1	·	–	·	·	·
OCCOCCN1CCN(C(=S)Nc2ccccc2)CC1	–	–	–	–	–
C/C(=N\NC(=O)C(=O)Nc1ccc(C)c(Cl)c1)c1ccncc1	?	–	–	–	?
COc1ccc(CNC(=O)Cn2nc(C(F)(F)F)c(Br)c2C)cc1	–	–	–	–	–
O=C(CN(Cc1ccc(F)cc1)C(=O)CNS(=O)(=O)c1ccc(Cl)cc1)NCC1CCCO1 (centres undefined)	–	–	–	–	–
COc1ccc(OC)c(NC(=O)C(C)SCc2nc3sc(C)c(C)c3c(=O)[nH]2)c1 (centres undefined)	·	–	–	–	·
Cc1ccc(N(C)C(=O)c2cc(S(=O)(=O)N3CCOCC3)cn2C)cc1	·	–	·	·	·
Cn1ccnc1C(O)(c1ccccc1)c1ccccc1	–	–	–	–	–
Cc1cc(C)cc(N(C(=O)CNC(=O)c2ccco2)C(C(=O)NC2CCCCC2)c2cccnc2)c1 (centres undefined)	–	–	?	–	–
Cc1cc(C(=O)N/N=C/c2cc(Br)ccc2OC(=O)c2ccc(Br)cc2)n[nH]1	8.9µM	·	·	·	7.1µM
COc1ccc(CCNC(=S)Nc2cccc(C)c2C)cc1	3.98µM	–	–	–	7.94µM
CCOC(=O)C1CCCN(C(=O)Cn2ncc3c([nH]c4ccccc43)c2=O)C1 (centres undefined)	–	–	–	–	–
COc1cc(NS(C)(=O)=O)ccc1Nc1c2ccccc2nc2ccccc12	20µM	–	·	–	–
N#CCCNS(=O)(=O)c1ccc(C(=O)OCCCOC(=O)c2ccc(S(=O)(=O)NCCC#N)cc2)cc1	11µM	–	–	–	18µM
O=C(Nc1nccs1)c1ccc(Br)s1	11µM	–	–	–	?
CC(C)=CCC[C@](C)(O)C1CC[C@]2(C)[C@@H]1CC[C@@H]1[C@@]3(C)CCC(=O)C(C)(C)[C@@H]3CC[C@]12C (some centres undefined)	–	·	·	·	–
Cc1ccc(CNC(=O)c2ccc(CS(=O)(=O)Cc3ccc(F)cc3)o2)cc1	·	–	·	·	·
CCCCOc1cccc(-c2cc(C(=O)NNC(=S)NCC)c3ccccc3n2)c1	–	–	–	–	?
O=C(NNC(=S)NC(=O)c1ccc(F)cc1)c1cccnc1	?	–	–	–	?
SMILES	RORg inh	ERG Ets-DNA blk	a7 integrin act	Giardia kill	VP16 counter
O=[N+]([O-])c1cc(Cl)ccc1Nc1nc(Nc2ccc(Cl)cc2[N+](=O)[O-])nc(N2CCOCC2)n1	·	·	·	–	·
Cc1cc(N2CCN(C)CC2)ccc1NC(=O)c1cccc(S(=O)(=O)N2CCc3ccccc3C2)c1	?	–	–	–	?
CC(=O)Oc1ccc(C(=O)Nc2ccc(C3(C#N)CCCC3)cc2)cc1	0.35µM	–	–	–	0.4µM
COc1cc(C(=O)NC(=S)Nc2ccc3c(c2)OCO3)cc(OC)c1OC	14.1µM	–	–	–	?
Cc1ccc(O)c(CNc2cccc3cccnc23)c1	–	–	–	–	–
COc1ccc(C(=O)NC2CCSc3ccccc32)cc1S(=O)(=O)N1CCOCC1 (centres undefined)	·	–	–	–	·
COc1ccccc1/C=C/C=N/NC(=O)c1cccs1	7.94µM	–	–	–	?
CCOc1ccccc1C(C(=O)NC1CCCC1)N(C(=O)c1csnn1)C1CC1 (centres undefined)	–	–	–	–	–
Cn1nnc(NC(=S)NC(=O)c2cc(Cl)ccc2Cl)n1	0.79µM	–	?	–	2µM
O=C(NCCOc1cccc2cccnc12)c1cccs1	–	–	–	–	–
C=CCn1c(-c2csc(-c3ccc(Cl)cc3)n2)n[nH]c1=S	?	–	–	–	1.78µM
Cc1cc(C(=O)CN2C(=O)c3ccccc3S2(=O)=O)c(C)n1-c1ccccc1	11.2µM	–	–	–	11.2µM
C=CCNC(=S)N/N=C/c1ccc(C(F)(F)F)cc1	0.71µM	–	–	–	2.8µM
CCCCCCCCC1CC(C(=O)Nc2ccccc2)C(=O)O1 (centres undefined)	·	–	–	–	·
N#CC(=C(O)COC(=O)CCC1CCCCC1)c1nc2ccccc2[nH]1	·	–	–	–	·
CCN(CC)c1ccc(/C=N/NC(=O)c2ccoc2C)c(O)c1	0.5µM	–	–	–	3.5µM
O=C(CSc1nnc(-c2cccnc2)o1)c1cc2ccccc2oc1=O	?	–	–	–	3.98µM
C=CCn1c(-c2csc(-c3ccc(OC)c(OC)c3)n2)n[nH]c1=S	2µM	–	–	–	?
O=S(=O)(NC(=S)NC1CCCCC1)c1cccs1	11µM	–	–	–	–
O=C(N/N=C1/SCC(=O)N1Cc1ccco1)c1ccccc1F	–	–	–	–	–
O=C(CC1C(=O)NCCN1CC1CCCCC1)NCCCN1CCOCC1 (centres undefined)	–	–	–	–	–
Cn1c(/C(C#N)=C(\O)c2ccc(Br)s2)nc2ccccc21	3.55µM	–	–	–	?
Cc1ccccc1-n1c(=O)n(CCc2ccccc2)c(=O)c2[nH]cnc21	–	?	–	–	–
COC(=O)[C@@]1(Cc2ccc(F)cc2)[C@@H]2C(=CC(=O)[C@H]2CC(=O)C(=O)N2CCCC2)CN1C(=O)c1ccccc1	14.1µM	·	·	·	?
CC(=O)/C=C/c1ccc2ccccc2n1	10µM	–	–	–	?
SMILES	RORg inh	ERG Ets-DNA blk	a7 integrin act	Giardia kill	VP16 counter
COc1cc(Br)cc(/C=N/NC(=O)Cc2ccccc2)c1O	·	–	–	–	·
CCc1ccccc1N(C)S(=O)(=O)c1ccc(-c2cc(C)no2)s1	–	–	–	–	?
COc1cccc2cc(-c3nnc(-c4ccc(Cl)cc4)o3)c(=O)oc12	·	–	·	·	·
FC(F)Oc1ccc(NC(=S)NC2CCSc3ccccc32)cc1 (centres undefined)	–	–	–	–	–
NS(=O)(=O)C#Cc1ccccc1	5.6µM	·	·	·	?
Cn1c(=O)oc2cc(S(=O)(=O)N3CCC(C(=O)N4CCN(c5ccc(Cl)cc5)CC4)CC3)ccc21	·	–	·	·	·
Cc1cc(C)c(C)c(S(=O)(=O)N2CCN(C(=O)C3CSC4(C)CCC(=O)N34)CC2)c1C (centres undefined)	·	–	–	–	·
c1ccc(-c2ccc(-c3ccccn3)nn2)nc1	5.62µM	·	·	·	8.91µM
O=C(Nc1nc2c(s1)CCCC2)Oc1ccccc1	–	–	–	–	–
COc1cc(NC(=O)c2cccc(C)c2)ccc1NC(=O)c1cc2ccccc2o1	?	–	–	–	13µM
CCOCCCNC(=S)NNC(=O)CCn1nc(C)c(Br)c1C	1.41µM	–	–[7.66 µM]	–	3.16µM
CC(=O)N/C(N)=N/c1nc2cc(C)ccc2o1	11µM	–	–	–	?
